# Assay results as given in PubChem BioAssay AID1578 (Sanford-Burnham Center for Chemical Genomics, 2009).
# Where “and” joins values, the source holds several entries; their conditions need not be identical. Equal entries are not always repeated. About 3,000 (1%) of roughly 290,000 compounds were called active. Many of the other results were omitted from the sample, so actives are more common in it than they were. Values without a mark were called inactive. Cut-off read from the data, not from the text of the source: active = inhibition mostly above about 36% (no sharp cut-off); inactive = mostly below about 34%.
# Experiment: NOD1 signaling inhibitors, primary screen, cell-based, luminescence, uHTS (AID 1578);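 note: HEK-293T reporter cells stimulated with the NOD1 agonist gamma-tri-DAP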
# Details: NOD1-driven NF-kB luciferase reporter cells, at 4 µM, hits give high values
row,Compound,inhibition
1,CC(NC(=O)/C(C#N)=C/c1ccco1)c1ccccc1 (stereo not drawn),-8.1%
2,CCCC(=O)C1=C(O)C(C(=O)OC)C(C)(C)CC1=NCCCCCC(=O)O (stereo not drawn),-12.1%
3,Cc1cc(C(=O)CC#N)c(C)n1-c1c(C)n(C)n(-c2ccccc2)c1=O,-19.8%
4,Cc1ccc2c(c1)C(=O)CC(c1ccc3c(c1)OCCO3)O2 (stereo not drawn),-0.6%
5,COc1cccc(NC(=O)Nc2cccn(Cc3ccccc3)c2=O)c1,-11%
6,CCOC(=O)NC(=O)/C(C#N)=N\Nc1cccc(Cl)c1,55.7% (active)
7,CCCCn1c(NC(=O)c2ccccc2Cl)c(C#N)c2nc3ccccc3nc21,20%
8,Cc1nc2cc(-c3ccccc3)[nH]n2c(=O)c1C,-59.1%
9,CC(C)Cc1nc(N2CCN(C(=O)c3ccco3)CC2)c(C#N)c2c1CCC2,-0.7%
10,COCCn1c(SCc2ccc(OC)c(F)c2)nnc1-c1ccncc1,-14.1%
11,CCC(=O)Nc1cc2nn(-c3ccc(OC)cc3)nc2cc1C,-20%
12,CCOc1cc2nc(-c3ccc(OC)c(OC)c3)nc(N3CCOCC3)c2cc1OC,-23.5%
13,Cn1c(Sc2ccccc2Cl)c(C=O)c2ccccc21,41.9%
14,COc1cc(/C=N/Nc2ccccn2)ccc1O,7.2%
15,O=C(c1ccc(Cl)cc1)N1CCCCC(Sc2nnc(-c3ccc4c(c3)OCO4)o2)C1=O (stereo not drawn),57.8% (active)
16,Cc1ccc(O)c(C=Nc2cc(C)ccc2O)c1,-25.5%
17,CC(=O)Nc1ccc(NC(=O)CCOc2cc(C)ccc2C)cc1,46.4%
18,CCOC(=O)c1ccc(NC(=S)NCCc2ccccc2F)cc1,-22.7%
19,CNc1nc2ccccc2n1N,47%
20,Cc1ccc(/C=N/Nc2ccc3ccccc3n2)o1,25.7%
21,CC(=O)Nc1cc2c(ccc3ccccc32)oc1=O,-21.7%
22,[O-][n+]1c2c(c3c4non(O)c4ccc31)CCCC2,79.7% (active)
23,O=C(c1ccc(Cn2c(=O)[nH]c3ccccc3c2=O)cc1)N1CCN(c2ccccn2)CC1,-8.3%
24,O=C(CSc1ncnc2c1oc1ccccc12)NCc1ccc(F)cc1,19.3%

row,Compound,inhibition
1,Cc1cc2oc(=O)cc(CN3CCOCC3)c2cc1Cl,6.3%
2,CC(Sc1nc(N)cc(=O)[nH]1)C(=O)NC1CCCCC1 (stereo not drawn),-12%
3,CCOc1cc(/C=C2/NC(=S)NC2=O)ccc1OCc1ccc([N+](=O)[O-])cc1,-30%
4,COc1ccc(CNc2ncnc3cc(OC)c(OC)cc23)cc1OC,-17%
5,COc1ccc(N=Cc2cccc(C)c2O)cc1Cl,-10%
6,CCOc1ccc(NC(=O)CCSc2nnc(C)s2)cc1,7.9%
7,O=C(Nc1ccc(Cl)cc1)Nc1nnc(CSCc2ccccc2)s1,-3.9%
8,COCC(=O)OCn1nnc2ccccc2c1=O,3.6%
9,CCOC(=O)c1[nH]ncc1CN1CCCC(C(=O)c2ccc(OC)c(OC)c2)C1 (stereo not drawn),111% (active)
10,O=C(N/N=C/c1cccnc1)C1CCCCC1,-16.2%
11,CC1Sc2ccc(S(=O)(=O)N3CCN(c4ccccc4)CC3)cc2NC1=O (stereo not drawn),30.2%
12,COc1ccc2nc(C)c(C(N)=O)cc2c1,5.9%
13,Cc1c(NC(=O)C(C#N)=C2CCCCC2)c(=O)n(-c2ccccc2)n1C,-3.8%
14,CCOC(=O)CNC(=O)Cc1ccc(Cl)cc1,-9.2%
15,Fc1ccc(Sc2ccccc2CNC2=NCCN2)cc1,-4.9%
16,C=CCn1c(COc2ccc(Cl)cc2)nnc1SCC(=O)N/N=C/c1ccccc1,1.1%
17,O=C(NC1CCCCC1)C1CCN(c2ncccn2)CC1,-38.7%
18,ClCc1cc2ccccc2nc1Cl,-27%
19,O=C(Nc1ccccc1C(=O)NCc1ccccc1)c1ccco1,-14.6%
20,CN(CCCCCCCCC(=O)/C=N/O)Cc1ccccc1,-3.1%
21,COC(=O)c1sccc1NC(=O)CSc1ccccc1NS(=O)(=O)c1ccccc1Cl,5.3%
22,CCOC(=O)N1CCC(N(CCN(C)C)C(=S)Nc2cc(C)cc(C)c2)CC1,-15.3%
23,COc1ccc(OC)c(NC(=O)CSc2nncc3ccc(OC)c(OC)c23)c1,1%
24,O=C(N/N=C/c1coc2ccc(Cl)cc2c1=O)c1cc(O)cc(O)c1,31.6%

row,Compound,inhibition
1,COc1cccc(C(=O)NC2CCN(CC(=O)Nc3nccs3)CC2)c1,7.4%
2,O=C(NCCCn1ccnc1)/C(=C\c1cccnc1)NC(=O)c1ccco1,-5.2%
3,CCCCCc1ccc(-c2ccc(/C=C/C(N)=O)cc2)nc1,-38.2%
4,COc1ccc(C(CNC(=O)COc2ccc(C)c(C)c2)N2CCCCC2)cc1 (stereo not drawn),10.5%
5,COc1cc(CNc2ccc(C(=O)O)cc2)cc(Br)c1OCC(=O)NC(C)(C)C,-27.4%
6,CN(C(=S)NC(=O)Cc1ccccc1)c1ccccc1,-27.4%
7,C=CCN(c1nc(C)c(Br)c(OC)n1)S(=O)(=O)c1ccc(C)cc1,-14%
8,CCCCn1c(NC(=O)c2ccccc2)c(C#N)c2nc3ccccc3nc21,88.5% (active)
9,Cc1cccc(N2C(=O)c3cccc4c(N)ccc(c34)C2=O)c1,26.2% (active)
10,Cn1nnnc1N=N/C(=N/Nc1ccccc1)c1ccccc1,-8.4%
11,Cc1ccccc1N1CCN(C(=O)c2ccccc2NC(=O)C2CC=CCC2C(=O)O)CC1 (stereo not drawn),-15.8%
12,Nc1nc(Cl)nc(N(c2ccccc2)c2ccccc2)n1,-8.3%
13,Fc1ccccc1Cn1cnc(NC(=S)NCCc2ccccc2)n1,47.4% (active)
14,COc1ccc(OC)c2c1C(=O)c1ccccc1C2=O,-6.7%
15,Nc1nnnn1/N=C/c1ccccc1,-4%
16,Cn1c(=O)c2c(nc(Oc3ccccc3)n2C)n(C)c1=O,9.4% and -13.9%
17,C#CCOC(=O)c1cc(Cl)c(=O)n(Cc2ccc(Cl)cc2Cl)c1,12.3%
18,CC(=O)N1N=C2/C(=C/c3ccccc3)CCCC2C1c1ccccc1 (stereo not drawn),79.9% (active)
19,CC(O)[C@H]1CNC(=O)C(=O)N1CCCCC1CCCCC1 (stereo partly drawn),-9.4%
20,NC(=O)N/N=C(/CCCCCC/C(=N\NC(N)=O)c1ccccc1)c1ccccc1,36.6% (active)
21,CCc1nc2sc3c(c2c(=O)n1CCO)CCC3,-18.6%
22,Cn1c(SCC(=O)NCC2CCCO2)nc2c(c1=O)SCC2 (stereo not drawn),-11.7%
23,Cc1ccc(CC(=O)NCc2ccc(Cl)cc2)cc1,-57.8%
24,CC(=O)Nc1ncnc2c1c(-c1ccc(Cl)cc1)nn2C(C)(C)C,39.6%

row,Compound,inhibition
1,COc1cccc(Nc2c(Nc3cccc(OC)c3)c(=O)c2=O)c1,-10.3%
2,O=C(c1cccs1)N1CCC(C(=O)N2CCN(Cc3ccc4c(c3)OCO4)CC2)CC1,-24.9%
3,CC(NC(=O)CCc1c[nH]c2ccccc12)c1ccccc1 (stereo not drawn),-38.3%
4,CCC(C)N1C(=O)CCC1C(=O)N1CCN(c2ccccc2F)CC1 (stereo not drawn),2.8%
5,O=C(O)CCc1ccc(-c2ccc(Br)cc2)n1Cc1ccco1,-8.6%
6,Cc1ccc(/C=N/NC(=S)N2CCOCC2)cc1,39.7%
7,Clc1ccc(C2=NN(c3ccccc3)C(c3ccco3)C2)cc1 (stereo not drawn),-9.1%
8,CCOC(=O)Cc1csc(NC(=O)CSc2nc(-c3ccccc3)c(C#N)c(=O)[nH]2)n1,-50.8%
9,COC(=O)CNC(=O)C(NC(=O)c1ccc(Cl)cc1)C(C)C (stereo not drawn),1.3%
10,CCSC1=C(C#N)C(c2ccccc2Cl)C(C(=O)c2cccs2)C(O)(C(F)(F)F)N1 (stereo not drawn),64.5% (active)
11,CC1=CC(C)(C)N2C(=O)C3(C(C#N)=C(N)OC4=C3C(=O)CC(C)(C)C4)c3cc(C)cc1c32 (stereo not drawn),13.2%
12,O=C(COc1ccccc1)NCc1ccc(-n2cccc2)cc1,-34.8%
13,CC(C)C1Nc2ccc(C(=O)NCc3ccco3)cc2NC1=O (stereo not drawn),-8.3%
14,CCOC(=O)c1ccc2ncc(C(=O)OCC)c(Nc3ccc(N4CCOCC4)cc3)c2c1,107% (active)
15,O=C(CSc1nnc(Cn2c(=O)sc3ccccc32)n1CCc1ccccc1)N1CCOCC1,-11.3%
16,O=C(Nc1ccccc1)c1c(F)cccc1F,-2.4%
17,Cc1c(/C=N/NC(=O)c2cccnc2)c2ccccc2n1Cc1ccccc1,38.8% (active)
18,CCc1nccn1Cc1cc(C=O)ccc1OC,15%
19,N#C/C(=C(/O)c1ccco1)c1nc2ccccc2s1,-3.1% and -9.8%
20,COc1cccc(NC(=O)C2COc3ccccc3O2)c1 (stereo not drawn),104% (active)
21,N#Cc1ccccc1NC(=O)COC(=O)c1ccc(F)cc1F,2.3%
